Data: the supplement of paper PMC6555819

These sequences were tested on VDR:RXRa (NR concentration 270 nM, RXRa partner concentration 90 nM) (assay: PBM binding z-score (relative to random genomic background probes); higher = stronger binding; sequences stand for … in GC…GCGATTGACAGCGTAGAATGAAGG).
Procedure: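 Protein-binding microarray (Agilent 4x180K custom design, double-stranded 60-nt probes: 5' GC cap, 34-nt variable region, 24-nt constant primer region; full probe sequence given). Purified or IVT nuclear receptor:RXRα heterodimers (3:1 NR:RXRα, mostly 270:90 nM) or homodimers were incubated for 1 h in PBS with 2% milk and no ligand, then detected with Alexa488 antibodies. Fluorescence from o1-orientation probes (~5 replicates averaged) was converted to z-scores against 500 random hg19 background probes. Variable regions are seed direct-repeat (DR0–DR5) sites, all their single-nucleotide variants and half-site ablations.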

Sequence	PBM binding z-score
TCTTGTAGATCAGCAGGTAAAGAAAGCTGGCCAA	-0.142
CCTAGTTGGTCAAGGTCACCCACGCTATAGGTAC	4
CCTGCTAGGTCACGGTCAGCTAATCTACAGTATG	2.5
ACTAGCAGGTCAAGTTTGGGTCACTCAAACAAAG	4.68
GTTGCTAGGTCAGGTTGGTCAGCTAACGGGTACG	0.892
GCTATTAGTTGAAAGGGCAACCCAATGATTCTCG	0.662
CAAACTAGTTCACCGGAAGGTCAAAGTCCGCATG	5.4
AATACAGGGTCCCTAGGCCAGAGTAGGTACGAAT	-0.389
CATACAGGGTCAGCTAGGCCAGAGAAGGGACGGC	3.84
GATACAGGGTCAGCCAGAGGCCAGAGTATGGAAA	3.64
ATCTCTAGGTAAAGTTCACTGAAAGATCGATAGA	2.89
CCTAGCAGGCCAGGGTCACTGAAGCATTTCGCTT	2.68
CGTCCAAGGTCAGCCGGTCAGTGAAAGCGACGTG	3.32
TAGCCTAGGTCATGCGGGGCAGTATAGTGTCGGC	4.22
TTATATAGGTAAACAGGTGAAAGTCCGTAAGTTA	0.869
CTCGCAAGGTCGGTTGAGGTGAGTATACGGATAA	1.21
AGAATGAGGTTATACGTAGATCAGTGAAGAAAGT	1.31
CCACACAGGTGAAAGGTAACTCAGTCTGGTACGC	1.05
CCTACTGGGCCTCGAAAGGTCATTGATTCAGTGA	3.34
GCTAGTTGGTCAGTAAAAGGTCACAGACCGGTCG	3.94

Sequence	PBM binding z-score
CCAGACAGGTGAGAAGGTAAATCAGCCTCGATTA	-0.13
ATCGAAAGGTCGAGGTGAGTTTAGAGAAAGGGAA	4.92
TGAATGAGGTTATAAGATCAGCGAACGTTGCAAA	0.842
TCTATTAGTTGATTAGGGCAACCGCAACAGCGGA	0.526
ATCGCAAGGTCGTGAGGTGAGTATACAGAAAGGC	2.33
AGAATGAGGTTATTAATATCAGGGAATTGCGGTC	1.27
GCAGACAGGTGAAACGCAAGTAACTCAGGGTGGC	-0.526
CCTATTAGTTAACCATAAGGGCAACCGAAGCTCG	0.653
GCGATTGGGGCAAAGCAGGTTACCATAAGGTTGG	0.27
CAAATTAGGTCAAGGTCAAAGTCGGTTTGTGCCA	5.33
GGAACGAGGGCAAGTCGATAGCAGAGTTTGATGG	0.364
GATACAGGGTCAAGGCCACAGTACGCGTATTGAT	4.2
AGTACAGGGTCATCGTAGGCCAGAGTACGCACAG	5.08
TAGCCTAGGTCACTGGGCCAGTATAGTACGCATC	1.45
ACAGACAGGTCAGTGAAGGTAACTCAGCTGGACG	1.41
TCATATAGGTAAACGGTGAAAGTCGGTGTGGTAA	0.79
GCTTGTACATCAAGGTTAAGAAAGACTAAGCTAA	0.208
TGAATGACGTTATAAGATCAGGGAACGTTGCAAA	0.104
CCAGACGGGTGAGAAGGTAACTCAGCCTCGATTA	-0.516
ACTAGCAGGCCAAGGCTCACTCAAGATTAGTCCG	-0.781
